In the library only some 2.7% were active in any assay of this set; here they are far more common.
LDHA block: qHTS assay for inhibitors of human lactate dehydrogenase; AID 1347041, 2019; L-lactate dehydrogenase A chain (Homo sapiens), P00338; purified LDHA, NADH/diaphorase-resazurin fluorescence; hits give low values; activity change, % (values are at about 110 or 230 µM); 480,000 tested, 0.15% active; in the data active = activity change below about -30%; inconclusive = mostly about -25% to -30%
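Human LDH5 (2 nM) was incubated with 0.06 mM NADH and 0.2 mM pyruvate for 5 min at room temperature in Tris pH 7.4. Remaining NADH was coupled through diaphorase/resazurin, and resorufin fluorescence was read at 0 and 20 min.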
IDH1 R132H inh: qHTS for Inhibitors of mutant isocitrate dehydrogenase 1 (IDH1): qHTS; Potency, µM (series often up to 76.6 µM), actives largely listed as inhibitors; Isocitrate dehydrogenase [NADP] cytoplasmic (Homo sapiens), O75874; 390,000 tested, 0.093% active; IDH1-R132H enzyme, NADPH consumption, diaphorase/resazurin fluorescence; also: nearly all actives have a fitted effect of over 65% in size
Target sequence (O75874 whole entry R132H, stated change not applied): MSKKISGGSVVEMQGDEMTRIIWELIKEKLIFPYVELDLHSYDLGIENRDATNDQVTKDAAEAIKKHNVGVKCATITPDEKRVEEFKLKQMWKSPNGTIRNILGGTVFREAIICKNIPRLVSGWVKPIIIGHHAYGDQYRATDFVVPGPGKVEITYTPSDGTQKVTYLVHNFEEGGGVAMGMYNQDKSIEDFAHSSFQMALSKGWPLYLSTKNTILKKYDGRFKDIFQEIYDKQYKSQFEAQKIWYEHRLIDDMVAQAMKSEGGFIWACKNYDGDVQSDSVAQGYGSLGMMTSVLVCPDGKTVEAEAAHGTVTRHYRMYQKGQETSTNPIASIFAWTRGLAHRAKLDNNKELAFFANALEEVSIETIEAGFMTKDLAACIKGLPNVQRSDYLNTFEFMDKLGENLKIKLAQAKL
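IDH1-R132H (0.5 ug/mL) preincubated 30 min with compound, then NADPH (0.016 mM) and alpha-KG (2 mM) added; 80 min at RT, pH 7.5. Remaining NADPH coupled via diaphorase/resazurin to fluorescence (540/590 nm); concentration-response curves normalized to no-enzyme control.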
12-LOX inh: Primary qHTS assay for inhibitors of human arachidonate 12S-lipoxygenase (ALOX12): Round 2. Polyunsaturated fatty acid lipoxygenase ALOX12 (Homo sapiens), P18054. purified 12hLO, xylenol orange hydroperoxide absorbance. Potency, µM (top dose mostly 108 µM), most hits filed as inhibitors. 580,000 tested, 1.1% active
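Hydroperoxide product was detected by ferrous iron/xylenol orange as the 573 to 405 nm absorbance ratio. Arachidonic acid at 40 uM (final) was turned over for 30 min at room temperature by 150 nM human 12hLO, pH 7.0 Hepes buffer, after 15 min compound preincubation.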
A549 viability: Nrf2 qHTS screen for inhibitors: counterscreen for cytotoxicity; A549 ARE-Fluc cells, CellTiter-Fluor viability, 18-24 h; Potency, µM (highest dose often 46 µM), most hits filed as inhibitors; 390,000 tested, 0.16% active; AID 504648, 2011
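Cytotoxicity counterscreen: CellTiter-Fluor fluorescence was measured in A549 ARE_Fluc cells after 18-24 h of compound exposure in a concentration series. The subsequent BugLite luminescent read reports ARE-luciferase activity.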
Nrf2 activator: qHTS of Nrf2 Activators; AREc32 ARE-luciferase reporter (MCF7-derived line), luminescence, 24 h; Potency, µM (top dose mostly 46.1 µM), actives largely listed as activators; 410,000 tested, 0.31% active; AID 624171, 2012; also: nearly all actives have a fitted effect of over 65% in size
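ARE-driven firefly luciferase activity in AREc32 cells measured after a 24 hr compound exposure at 37 deg C, using Steady-Glo reagent and a 30 min room-temperature hold.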
Nrf2 inh: Nrf2 qHTS screen for inhibitors | A549 ARE-Fluc reporter, luciferase luminescence, 18-24 h | Potency, µM (doses to about 46 µM), usual class: inhibitors | 360,000 tested, 2.1% active | AID 504444, 2011; also: nearly all actives have a fitted effect of over 60% in size
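In this cell-based qHTS, ARE-driven firefly luciferase in A549 cells reports Nrf2 activity; the luminescent signal after BugLite lysis is the measured value, with a prior CellTiter-Fluor read for cell health.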
Hits are given with their value; . = inactive; ? = inconclusive; / = no result shown; ! = repeats disagree. Unless noted, calls follow the shape of the dose curve; as a rule, active = well fitted curve in the direction sought with a large enough effect; inconclusive = small, poorly fitted or top-dose-only effect, or another doubt; inactive = no such curve, though single readings can be large; an effect the other way counts as inactive or inconclusive.

SMILES	LDHA block	IDH1 R132H inh	12-LOX inh	A549 viability	Nrf2 activator	Nrf2 inh
CN1C(=O)/C(=C/c2cccc(Cl)c2)Sc2ccc(C(=O)N3CCOCC3)cc21	.	.	.	.	.	15µM
CCN(CC)c1ccc2nc3ccccc3[n+](CC)c2c1	.	.	/	8.2µM	.	9.2µM
CCCc1nc2ccc(C(=O)OC)cn2c1Cc1ccc(C)cc1	.	/	10µM	/	.	/
OCC1OC(n2cnc3c(NCc4ccccc4O)ncnc32)C(O)C1O (stereo not given)	.	.	.	.	?	18µM
CC(=O)Nc1ccccc1N(CC(O)Cn1c2ccccc2c2ccccc21)S(=O)(=O)c1ccc(C)cc1 (stereo not given)	.	.	.	.	.	26µM
COc1ccc(S(=O)(=O)N2CCN(Cc3ccccc3)CC2)cc1	.	.	.	.	.	.
O=C(Nc1nnc(-c2ccco2)s1)C1CC1	.	.	.	.	11µM	.
Cc1occc1C(=O)Nc1nnc(-c2cccs2)s1	.	.	.	.	11µM	?
O=c1c(-c2ccco2)[n+]([O-])c2ccccc2n1OCc1ccccc1F	.	.	.	?	?	?
CC1(C)Cc2c(sc(NC(=S)NC(=O)c3ccccc3)c2C(=O)O)CO1	.	.	28.2µM	.	.	.
CC1(C)CC(NNCCC#N)=CC(=[N+]2CCCC2)C1	.	.	?	.	.	.
CCOC(=O)C1(CCCc2ccccc2)CCN(C(=O)[C@@H]2C[C@@H](C)NC(=S)N2)CC1	.	.	45µM	.	.	.
COc1ccccc1/C=C/c1ccc2ccccc2n1	.	/	/	/	/	/
CCOC(=O)c1c(-c2ccc(OC)cc2)csc1NC(=O)CSc1ncnc2sccc12	.	.	.	.	.	15µM
Cc1ccc(N2CCN(C(=O)CCS(=O)(=O)c3cc4c(cc3Cl)NC(=O)CO4)CC2)c(C)c1	.	.	.	.	.	26µM
Cc1nnc(SCC(=O)N/N=C/c2cn(-c3ccccc3)nc2-c2ccccc2)n1-c1ccccc1	.	.	.	.	.	16µM
Nc1nc(-c2ccccn2)nc(N)c1Cc1ccccc1F	.	.	.	.	.	?
CN(CC(=O)N(C)c1ccccc1C(=O)NCc1ccco1)Cc1nc2ccccc2s1	.	/	.	/	/	/
Cn1nnnc1Sc1ncnc2scc(-c3ccc4c(=O)ccoc4c3)c12	.	/	/	?	/	16µM
CCOC(=O)/C(C#N)=N/Nc1c(C)n(C)n(-c2ccccc2)c1=O	.	.	.	.	.	?
CCS(=O)(=O)C1=NN2C(=N)/C(=C\c3ccc(SCc4ccco4)o3)C(=O)N=C2S1	.	.	35µM	?	?	.
O=C(O)CSc1nnc2c(n1)[nH]c1ccccc12	.	.	.	.	.	.
CN(C)NC(=S)Nc1ccc(S(=O)(=O)N2CCCCC2)cc1	.	.	.	.	.	.
O=C(Cn1c(=O)n(-c2ccccc2)c(=O)c2sccc21)NC1CCc2ccccc21 (stereo not given)	.	/	?	/	/	/
O=[N+]([O-])c1ccc(Oc2ccc(S(=O)(=O)N3CCOCC3)cc2)cc1	.	.	.	.	.	25.9µM
SMILES	LDHA block	IDH1 R132H inh	12-LOX inh	A549 viability	Nrf2 activator	Nrf2 inh
Cc1oc2cc(OCC(=O)N3CCC(C(=O)O)CC3)ccc2c(=O)c1-c1ccc(Cl)cc1	.	/	.	/	/	/
Cc1ccc(CN(C)C(=O)c2cc(COc3cccc(C(F)(F)F)c3)on2)o1	.	.	39.8µM	.	.	.
COc1ccc(CCN(C)Cc2ccc(OCc3ccccc3)c(OC)c2)cc1OC	-31.5	.	?	?	.	.
CCC(C)c1ccc(S(=O)(=O)N2CCN(C(=O)c3ccc(Cl)c(S(=O)(=O)N4CCOCC4)c3)CC2)cc1 (stereo not given)	.	.	.	.	.	10µM
O=C(Nc1c(NCC2CCCCC2)c2ccccc2oc1=O)c1ccc2c(c1)OCO2	.	/	.	/	/	/
Cc1ccc(CC(=O)Nc2ccc(N(C)C)cc2)cc1	.	/	20µM	/	/	/
CS(=O)(=O)c1ccc(Cl)c(NC(=O)COC(=O)c2ccc(F)cc2Cl)c1	.	.	.	.	.	12µM
C=CCNc1oc(/C=C/c2cccs2)nc1C#N	.	/	18µM	/	/	/
COc1ccc(Cl)cc1S(=O)(=O)NCCO	.	/	?	/	/	/
COc1ccc(C(=O)NCc2nnc(SCC(=O)NC3CCCCC3)n2C)cc1	.	.	39.8µM	.	.	.
NC(=O)c1cc(Cc2ccccc2)sc1NC(=O)c1cccs1	.	/	?	/	/	/
CC(/C=N/NC(=O)CSc1nc(C)cc(C)n1)=C\c1ccccc1	.	.	.	.	.	.
COc1ccc(-c2csc(NC(=O)c3ccccc3S(C)(=O)=O)n2)cc1	.	.	.	.	.	16µM
CCOC(=O)c1ccc(N2C(=O)[C@@H]3C(Cc4ccc(O)cc4)NC4(C(=O)Nc5ccc(F)cc54)[C@@H]3C2=O)cc1 (stereo not given in full)	.	/	?	/	/	/
COc1ccccc1-c1cc(=O)c2cc(NC(=O)c3ccccc3F)ccc2o1	.	/	?	/	/	/
CCOc1ccc(NC(=O)c2n[nH]c(=O)c3ccccc23)cc1OCC	.	/	.	/	/	/
CCCn1c(=O)n(CC(=O)Nc2ccccc2-c2ccccc2)c(=O)c2c1nc(C)n2CCOC	.	/	.	/	/	/
CCc1ccc(S(=O)(=O)c2nnn3c2nc(Nc2ccc(F)cc2)c2cc(Cl)ccc23)cc1	.	.	.	.	.	9.2µM
CN(C)c1ccc(/C=C/c2c([N+](=O)[O-])c(=O)n(C)c(=O)n2C)cc1	.	.	.	?	.	.
O=C(Nc1ccc(F)cc1)C1CC(=O)N(C2CC2)C1 (stereo not given)	.	/	.	/	/	/
Cc1ccc(C)c(-c2csc(Nc3ccc(S(=O)(=O)Nc4nc(C)cc(C)n4)cc3)n2)c1	.	/	45µM	/	/	/
COc1ccc(-c2noc(-c3ccccc3OCC(=O)Nc3ccc(C(C)=O)cc3)n2)cc1	.	.	.	.	.	?
CCc1ccc(Nc2n[n+](-c3ccccc3)c(-c3cc(OC)c(OC)cc3Br)s2)cc1	.	.	40µM	.	.	.
c1cc[n+](CCC[n+]2ccccc2)cc1	-31!	.	?	.	.	.
O=C(c1ccc(Cl)c(S(=O)(=O)N2CCCCC2)c1)N1CCN(c2ccccc2)CC1	.	.	.	.	.	23µM
COCC(C)NC(=O)C1=CC(c2cccs2)=NS(=O)(=O)N1C (stereo not given)	.	/	.	/	/	/
CCOc1cc(/C=C2\C(=N)N3N=C(S(=O)(=O)CC)SC3=NC2=O)ccc1OC(=O)c1ccco1	.	.	?	.	.	.
O=C(Nc1cccc(S(=O)(=O)NC2=NCCC2)c1)c1cc(-c2ccco2)nc2ccccc12	.	.	?	?	10µM	.
Cc1cc(C)n(CC(=O)N2CCOCC(CO)C2)c(=O)n1 (stereo not given)	/	/	.	/	/	/
Cc1csc(NC(=O)c2ccc3ccccc3n2)n1	.	.	14.1µM	.	.	?
